Many of the other results were omitted from the sample, so hits are more common in it than they were.
IDE exosite inh: exo-site inhibitors of human IDE, primary screen, biochemical, fluorescence anisotropy, probe displacement | Insulin-degrading enzyme (Homo sapiens), P14735 | purified IDE, FL-6b probe fluorescence polarization; active compounds read low | z-score at 20 µM | 6.3% of 17,000 active;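 active means z-score of -3 or lower, meaning strong loss of probe binding signal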;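 further: His-tagged human IDE residues 42-1019 made in E. coli with 30 nM FL-6b probe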
Target sequence (P14735 42-1019 limits assumed): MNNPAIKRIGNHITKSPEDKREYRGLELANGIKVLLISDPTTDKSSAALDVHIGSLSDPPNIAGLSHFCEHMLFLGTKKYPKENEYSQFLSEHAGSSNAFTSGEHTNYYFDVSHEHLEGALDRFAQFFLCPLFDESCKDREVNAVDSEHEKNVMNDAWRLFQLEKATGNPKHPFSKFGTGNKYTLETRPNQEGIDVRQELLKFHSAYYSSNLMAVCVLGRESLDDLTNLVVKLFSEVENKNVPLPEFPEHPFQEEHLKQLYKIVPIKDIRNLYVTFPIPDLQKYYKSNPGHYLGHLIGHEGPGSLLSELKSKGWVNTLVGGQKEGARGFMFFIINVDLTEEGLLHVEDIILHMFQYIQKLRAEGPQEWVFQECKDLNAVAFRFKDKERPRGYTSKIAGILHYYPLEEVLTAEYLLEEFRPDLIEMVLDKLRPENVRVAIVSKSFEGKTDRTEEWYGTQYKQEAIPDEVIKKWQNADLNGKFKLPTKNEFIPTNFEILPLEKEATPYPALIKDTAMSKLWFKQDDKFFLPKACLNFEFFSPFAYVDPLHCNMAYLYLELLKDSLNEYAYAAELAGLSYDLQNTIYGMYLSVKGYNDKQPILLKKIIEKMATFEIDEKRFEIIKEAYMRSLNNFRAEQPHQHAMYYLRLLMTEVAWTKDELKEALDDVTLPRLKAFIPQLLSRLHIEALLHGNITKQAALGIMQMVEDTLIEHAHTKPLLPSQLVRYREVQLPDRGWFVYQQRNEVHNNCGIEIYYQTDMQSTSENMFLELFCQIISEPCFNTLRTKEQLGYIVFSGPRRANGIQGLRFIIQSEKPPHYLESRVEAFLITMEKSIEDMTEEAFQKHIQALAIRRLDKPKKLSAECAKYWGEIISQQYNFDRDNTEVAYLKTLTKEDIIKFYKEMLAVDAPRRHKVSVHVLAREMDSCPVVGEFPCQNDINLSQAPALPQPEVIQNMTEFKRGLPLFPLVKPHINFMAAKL
Active calls of the source: *; ! = a repeat was not active.

SMILES	IDE exosite inh
COc1cc(CN2CC3(CCN(C(=O)Nc4c(C)noc4C)CC3)c3c(n(C)c4cc(OC)ccc34)[C@H]2CO)cc(OC)c1	-3.4*
COc1ccccc1C#Cc1ccc([C@@H]2[C@H]3CN(CCC(F)(F)F)CCCCN3[C@H]2CO)cc1	-7.8*
CCCC#Cc1ccc([C@@H]2[C@H]3CN(C(=O)c4ccccn4)CC(=O)N3[C@H]2CO)cc1	2.7
CCN(C[C@@H]1[C@@H](c2ccccc2)[C@H](CO)N1CC1CC1)C(=O)c1cccc(F)c1	3.5
COc1ccc(-c2ccc([C@@H]3[C@@H](CO)N4CCCCN(CC5CCOCC5)C[C@H]34)cc2)cc1	3.8
CCS(=O)(=O)Nc1ccc2c(c1)C(=O)N(C)[C@H]1CC[C@H](CC(=O)NCCCN3CCOCC3)O[C@@H]1CO2	0.45
CCC(=O)N1CC(=O)N2[C@H](C1)[C@H](c1ccc(C#CCC(C)C)cc1)[C@@H]2CO	0.75
COc1ccc(NC(=O)N2CCCCN3[C@H](CO)[C@@H](c4ccc(C#CCC(C)C)cc4)[C@H]3C2)cc1	2.7
Cc1cccc(S(=O)(=O)N2CCCCN3[C@@H](CO)[C@@H](c4ccc(-c5cccnc5)cc4)[C@@H]3C2)c1	-3.3*
CO[C@@H]1CN(C)C(=O)c2cc(NS(C)(=O)=O)ccc2OC[C@H](C)N(Cc2cncnc2)C[C@@H]1C	1.1
C(=C\c1ccc(C2[C@@H]3CN(Cc4cccnc4)C[C@H]2N3)cc1)/c1ccccc1 (stereo partly specified)	-4.8*!
OC[C@@H]1[C@H](c2ccc(/C=C/c3ccccc3)cc2)[C@@H]2CN(Cc3ccncc3)CCCCN12	-8.5*
O=C(Nc1cc(F)ccc1F)N1CCCCN2[C@H](CO)[C@@H](c3ccc(-c4cncnc4)cc3)[C@@H]2C1	-0.82
O=C(c1cnccn1)N1CC(=O)N2[C@@H](CO)[C@@H](c3ccc(C#CCc4ccccc4)cc3)[C@@H]2C1	-0.76
Cc1ccc(-c2ccc([C@H]3[C@H]4CN(C(=O)Cc5ccccn5)CC(=O)N4[C@H]3CO)cc2)cc1	-2.1
CCC(=O)N1CC(=O)N2[C@@H](CO)[C@H](c3ccc(-c4ccccc4F)cc3)[C@@H]2C1	0.65
COc1ccc(-c2ccc([C@H]3[C@H](CO)N4CCCCN(C(=O)c5ccc(F)cc5)C[C@@H]34)cc2)cc1	0.084
O=C(Nc1ccccc1F)N1CCCCN2[C@@H](CO)[C@@H](c3ccc(C#Cc4cccnc4)cc3)[C@@H]2C1	-0.043
C/C=C/c1ccc([C@H]2[C@H](CO)N3C(=O)CN(C(=O)NC4CCCCC4)C[C@@H]23)cc1	-0.68
CC(=O)N1CC(=O)N2[C@H](C1)[C@@H](c1ccc(C#CC(C)C)cc1)[C@@H]2CO	4.4
C[C@H](NC(=O)C[C@@H]1C=C[C@H](NS(=O)(=O)c2cccc(F)c2)[C@@H](CO)O1)c1ccccc1	2.2
CS(=O)(=O)N1C[C@H](O)COC[C@H]2O[C@@H](CC(=O)NCc3ccccc3)CC[C@@H]21	1
COc1cccc(-c2ccc([C@@H]3[C@@H](CO)N4C(=O)CN(C(=O)CN5CCOCC5)C[C@H]34)cc2)c1	-3.8*
O=C(c1cnccn1)N1CC(=O)N2[C@@H](CO)[C@H](c3ccc(C#CCc4ccccc4)cc3)[C@@H]2C1	0.7
O=C(NCC[C@@H]1CC[C@H](NS(=O)(=O)Cc2ccccc2)[C@@H](CO)O1)C1CCCCC1	1.2
SMILES	IDE exosite inh
COc1ccc(-c2ccc3n(c2=O)C[C@@H]2[C@@H](CO)[C@H](C(=O)N4CCOCC4)N[C@H]32)cc1	-0.72
C/C=C/c1ccc([C@H]2[C@H](CO)N3CCCCN(S(=O)(=O)c4cccs4)C[C@@H]23)cc1	4.3
COc1cc(CN2C[C@@H]3N[C@H](C2)C3c2ccc(-c3ccc(C#N)cc3)cc2)cc(OC)c1 (stereo partly specified)	-0.74
COc1ccc2c3c([nH]c2c1)[C@H](CO)N(C(=O)Nc1ccc(F)cc1)CC31CCN(C(=O)Nc2ccc3c(c2)OCO3)CC1	0.35
CO[C@H]1CN(C)C(=O)c2cc(NC(=O)c3ccc4c(c3)OCO4)ccc2OC[C@H](C)N(CCC(F)(F)F)C[C@@H]1C	1
COc1cc(CN2[C@@H]3CNC[C@H]2C3c2ccc(-c3ccc(C#N)cc3)cc2)cc(OC)c1 (stereo partly specified)	0.45
Cc1ccccc1-c1ccc([C@@H]2[C@H](CO)N3CCCCN(CC4CC4)C[C@@H]23)cc1	-9.6*
O=C(NC1CCCC1)N1CC(=O)N2[C@H](CO)[C@H](c3ccc(C4=CCCCC4)cc3)[C@@H]2C1	-2
COc1ccccc1-c1cn(CC[C@H]2CC[C@@H](NC(=O)C3CCCCC3)[C@H](CO)O2)nn1	-0.22
O=C(C1CCC1)N1C[C@@H]2[C@H](c3ccccc31)[C@@H](CO)N2C(=O)Nc1cccc(F)c1	-0.049
O=C(CC1CC1)N1CC(=O)N2[C@H](CO)[C@H](c3ccc(-c4cccnc4)cc3)[C@@H]2C1	0.24
Cc1ccccc1-c1ccc([C@@H]2[C@H]3CN(C(=O)Nc4ccc(F)cc4)CCCCN3[C@H]2CO)cc1	-0.34
COc1ccc(C#Cc2ccc([C@H]3[C@@H](CO)N4C(=O)CN(C(=O)c5ccccc5)C[C@@H]34)cc2)cc1	1.8
N#Cc1ccc(-c2ccc([C@@H]3[C@@H](CO)N4C(=O)CN(C(=O)C5CCCCC5)C[C@H]34)cc2)cc1	0.089
O=C(C[C@@H]1C[C@@H]2c3cc(NC(=O)Nc4ccccc4F)ccc3O[C@@H]2[C@H](CO)O1)NCc1ccccn1	-0.75
CN1C(=O)c2cc(NC(=O)Nc3ccccc3Cl)ccc2OC[C@H]2O[C@H](CC(=O)O)CC[C@@H]21	-6.2*
N#C[C@H]1[C@@H](c2ccccc2)[C@H](CO)N1S(=O)(=O)c1ccc(F)cc1	2.8
CC(=O)N1CCCCN2[C@H](CO)[C@H](c3ccc(-c4ccc(C)cc4)cc3)[C@H]2C1	-1.8
COc1ccc(CNC(=O)C[C@H]2C=C[C@H](NC(=O)c3cccc(F)c3)[C@H](CO)O2)cc1	-0.082
Cc1cccc(-c2ccc([C@@H]3[C@@H]4CN(C(=O)CN(C)C)C[C@H]3N4)cc2)c1	0.22
N#C[C@@H]1[C@H](c2ccc(C#Cc3ccc(F)cc3)cc2)[C@@H](CO)N1C(=O)C1CC1	4.9
COc1ccccc1-c1ccc([C@@H]2[C@H]3CN(C(=O)c4ccncc4)CCCCN3[C@H]2CO)cc1	-14*
CCC(=O)N1CCCCN2[C@H](CO)[C@@H](c3ccc(C#Cc4ccccc4)cc3)[C@H]2C1	-3.9*
O=C(Nc1ccccc1F)N1CC(=O)N2[C@H](CO)[C@H](c3ccc(-c4ccccc4)cc3)[C@@H]2C1	-0.51
O=C(NCc1cc(F)cc(F)c1)[C@H]1[C@H](CO)[C@H]2Cn3c(cccc3=O)[C@@H]1N2	1.1
OC[C@@H]1[C@H](c2ccc(-c3cccc(F)c3)cc2)[C@H]2CN(Cc3cncnc3)CCCCN12	-0.54
COc1cccc(-c2ccc(C3[C@@H]4CN(C(=O)c5ccc(F)cc5)C[C@H]3N4)cc2)c1 (stereo partly specified)	1.8
CN(C)CC(=O)N1CCCCN2[C@H](CO)[C@@H](c3ccc(/C=C/c4ccccc4)cc3)[C@@H]2C1	-12*
O=C(C1CCCCC1)N1CC(=O)N2[C@H](CO)[C@@H](c3ccc(C#Cc4cccc(F)c4)cc3)[C@H]2C1	-0.72
CC(C)NC(=O)N1[C@H](CO)[C@H](c2ccccc2-c2ccc(F)cc2)[C@@H]1C#N	-1.3

Source: PubChem (Broad Institute)
